GALK inh: qHTS Assay for Inhibitors of Human Galactokinase (GALK) | Purified GALK, Kinase-Glo residual ATP luminescence | Potency, µM (highest dose often 57.5 µM), for inactives: at the top dose activity change, negative = inhibition, usual class: inhibitors | 270,000 compounds, 0.007% hits | AID 1868, 2009; note: potency is the fitted concentration of half-maximal effect
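GALK at 5 nM final was combined with compound, 35 uM ATP and 100 uM galactose in HEPES pH8.0 with MgCl2 and DTT. The reaction ran one hour at room temperature before luminescent ATP detection.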
VDR inhibitor: Inhibitors of the vitamin D receptor (VDR): qHTS; Vitamin D3 receptor (Homo sapiens), P11473; VDR-SRC2-3 peptide fluorescence polarization, 2 h; Potency, µM, without a hit: max response, negative = inhibition, hits mostly inhibitors; 400,000 compounds, 0.93% hits; AID 504847, 2011; note: potency is the fitted concentration of half-maximal effect
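Inhibition of the VDR/SRC2-3 peptide interaction is quantified by fluorescence polarization. Compounds (23 nl, pintool) incubate with the reagents for 2 hours at ambient room temperature.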
USP2a block: qHTS Assay for Inhibitors of Ubiquitin-specific Protease USP2a Using CHOP2 as the Reporter; AID 463254, 2010; 330,000 compounds, 0.01% hits; USP2 core, Ub-CHOP2 coupled fluorogenic reporter, 485/531; Potency, µM (titrated, usually from 38.3 µM), inactives show at the top dose activity change, negative = inhibition, most hits filed as inhibitors; Ubiquitin carboxyl-terminal hydrolase 2 (Homo sapiens), O75604;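 note: potency is the fitted concentration of half-maximal effect; plate controls were DMSO wells for no effect and full inhibition by NEM control for full effect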
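Cell-free coupled assay: 10nM USP2 core preincubated 30min RT with compound in Tris-HCl pH 8.0/CaCl2/CHAPS buffer, then 25nM Ub-CHOP2 and 25nM reporter substrate; fluorescence (Ex 485/Em 531) read after 60min RT, normalized to NEM inhibition, concentration-response curves fitted.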
Coupling enz: qHTS Assay for Inhibitors of Fructose-1,6-bisphosphate Aldolase from Giardia Lamblia: Coupling assay counterscreen; coupling enzyme system counterscreen, AmpLite Red fluorescence; activity change, negative = inhibition, % at 58.2 µM, hits read low; 290,000 compounds, 0.67% hits; AID 2472, 2010; in the data active = activity change below about -30%
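Counterscreen of the coupled detection system alone, without aldolase: glyceraldehyde-3-phosphate coupling enzymes plus AmpLite Red readout. Compounds at 57.5 uM final, 10 min RT preincubation, 20 min RT reaction, fluorescence 525/598 nm.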
PLK1 PBD inh: qHTS for Inhibitors of PLK1-PDB (polo-like kinase 1 - polo-box domain): Primary Screen. Serine/threonine-protein kinase PLK1 (Homo sapiens), P53350. Plk1 PBD binding of FITC phosphopeptide, fluorescence polarization. Potency, µM, for inactives: max response, negative = inhibition, actives largely listed as inhibitors. 360,000 compounds, 2.8% hits; note: potency is the fitted concentration of half-maximal effect; series mostly up to about 57 µM; nearly all actives have a fitted effect of over 65% in size
Target sequence (P53350 whole entry, looked up, the tested form may be a part): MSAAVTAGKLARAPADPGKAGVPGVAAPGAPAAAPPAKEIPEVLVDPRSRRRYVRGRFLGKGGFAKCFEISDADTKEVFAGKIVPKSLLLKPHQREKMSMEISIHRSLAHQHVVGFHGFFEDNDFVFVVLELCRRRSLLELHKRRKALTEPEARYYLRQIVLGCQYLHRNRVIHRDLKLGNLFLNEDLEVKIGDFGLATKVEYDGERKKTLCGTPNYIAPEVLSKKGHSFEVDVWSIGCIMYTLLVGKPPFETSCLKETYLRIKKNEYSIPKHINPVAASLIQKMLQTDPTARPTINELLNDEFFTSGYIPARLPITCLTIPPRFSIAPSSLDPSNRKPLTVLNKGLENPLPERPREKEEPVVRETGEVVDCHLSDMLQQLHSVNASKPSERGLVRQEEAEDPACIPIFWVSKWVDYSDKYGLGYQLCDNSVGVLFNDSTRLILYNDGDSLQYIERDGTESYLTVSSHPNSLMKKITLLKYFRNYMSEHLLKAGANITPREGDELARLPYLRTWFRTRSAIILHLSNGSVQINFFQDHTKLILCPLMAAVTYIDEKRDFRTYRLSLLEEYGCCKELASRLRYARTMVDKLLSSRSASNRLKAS
USP1-UAF1 inh: Inhibitors of USP1/UAF1: Primary Screen. AID 743255, 2014. Ubiquitin carboxyl-terminal hydrolase 1 (Homo sapiens), O94782. recombinant USP1/UAF1, Ub-Rhodamine cleavage fluorescence. 390,000 compounds, 0.23% hits. Potency, µM (titrated, usually from 57.1 µM), for the others: at the top dose activity change, negative = inhibition, usual class: inhibitors; note: potency is the fitted concentration of half-maximal effect; nearly all actives have a fitted effect of over 60% in size
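USP1/UAF1 complex at 1 nM was preincubated with compound for 15 min at room temperature, then Ub-Rho substrate (150nM final) was added. Fluorescence (480/540 nm) was read kinetically, 6 reads every 60 seconds.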
Numbers without * were called inactive; ? = inconclusive; . = no result shown. The list is not random: actives were taken first. Their share in the collection is about 3.2%. Unless noted, calls come from the whole dose curve; as a rule, active = well fitted curve in the direction sought with a large enough effect; inconclusive = small, poorly fitted or top-dose-only effect, or another doubt; inactive = no such curve, though single readings can be large; an effect the other way counts as inactive or inconclusive. Unless noted, % is set by controls: 0 for no effect and ±100 for the full control effect.

SMILES | GALK inh | VDR inhibitor | USP2a block | Coupling enz | PLK1 PBD inh | USP1-UAF1 inh
C/C(=N\Nc1ccc(Cl)c(C(=O)O)c1)c1cccc2ccccc12 | 5% | ? | -8% | 1 | 27µM* | -21%
Cc1noc(C(=O)Nc2c(C)n(C)n(-c3ccccc3)c2=O)c1Cl | 0% | -3% | 0% | -1 | -12% | -21%
COc1ccc(Cc2nnc(N)s2)cc1OC | -4% | -6% | 0% | 1 | ? | -12%
O=[N+]([O-])C(=C1Nc2ccccc2N1)/C(Cl)=C(/Cl)Br | . | -27% | 3% | -3 | 30µM* | -1%
Cc1ccc(Cn2c(C(C)Nc3nc(-c4ccc(F)cc4)cs3)nc3cc(Cl)c(Cl)cc32)cc1 (stereo unspecified) | . | -2% | . | . | -18% | -31%
O=C(CCN1CCCCCC1)c1ccccc1 | -5% | -7% | 1% | 0 | ? | -18%
O=C(O)COc1ccccc1/C=C1\SC(=S)N(/N=C/c2ccccc2O)C1=O | -6% | ? | 7% | 6 | 21µM* | -13%
Cc1ccc(Cl)cc1NC(=O)C[n+]1ccc(Cc2ccc([N+](=O)[O-])cc2)cc1 | 0% | 7% | -1% | -44* | 2% | -9%
C/C(=N\Nc1ccc(C(=O)O)cc1)c1ccc2c(c1)Nc1ccccc1S2 | 0% | -14% | -5% | 2 | 30µM* | -17%
CCCCc1ccc(NC(=S)NCc2cccc(OC)c2)cc1 | 1% | 8% | -6% | 1 | -27% | -12%
CCOC(=O)c1c(-n2cnnn2)sc2c1CCCC2 | -3% | -26% | 0% | 3 | -8% | -19%
COC(=O)c1c(C(=O)OC)c(-c2ccc(C)cc2)n2c1CS(=O)(=O)C2 | 2% | -3% | -4% | -1 | -6% | -5%
S=C1Nc2ccccc2Sc2ccc(Cl)cc21 | 0% | -13% | 6% | 2 | 24µM* | -20%
Cc1oc2c(cc(NS(=O)(=O)c3ccc(F)cc3)c3ccccc32)c1C(=O)O | -1% | -15% | 11% | -31* | 0% | ?
Cc1cccc(OCCOc2ccccc2C=C(C#N)C#N)c1 | 0% | 50µM* | 5% | -2 | -6% | ?
Cc1cc(C)cc(OCC(=O)N(C)CC(=O)Nc2ccc(Cl)c(C(F)(F)F)c2)c1 | . | -16% | 0% | . | -2% | -29%
O=C(Nc1ncc([N+](=O)[O-])s1)c1cccc([N+](=O)[O-])c1 | 0% | -4% | 3% | -41* | -18% | 2%
COc1cc(/C=C(\C#N)C(=O)NC2CCCCC2C)ccc1OS(=O)(=O)c1ccc(C)cc1 (stereo unspecified) | 2% | 79µM* | 2% | -4 | -13% | 0%
COc1cc(C(=S)N2CCCCC2)ccc1O | 4% | -13% | 1% | -37* | ? | -8%
Cc1ccc(Nc2nc3ccccc3o2)cc1F | 2% | ? | -3% | -12 | 3µM* | -13%
CNS(=O)(=O)c1cccc(C(=O)OCC(=O)c2ccc3c(c2)OCCO3)c1 | . | -6% | 3% | . | -24% | -9%
CCOC(=O)c1cc(-c2ccccc2)sc1N | 1% | ? | 1% | 0 | 12µM* | -16%
COc1ccccc1CCC(=O)Nc1cc(S(=O)(=O)N2CCOCC2)ccc1N1CCCC1 | . | 1% | 0% | . | -3% | -13%
COc1ccc(-c2cc(C(F)(F)F)nc(SCc3cccc(C(=O)O)c3)n2)cc1 | -5% | -20% | 0% | 12 | 21µM* | -4%
Cc1cccc(C)c1NC(=O)C1CC2CCC1C2 (stereo unspecified) | . | -18% | . | . | -16% | -12%
SMILES | GALK inh | VDR inhibitor | USP2a block | Coupling enz | PLK1 PBD inh | USP1-UAF1 inh
CCc1ccc(CC(=S)N2CCOCC2)cc1 | 0% | -9% | 3% | 0 | -18% | -19%
COC(=O)[C@]12CCCCC=C1N(Cc1ccc3c(c1)OCO3)C(=O)[C@H](CC(=O)N1CCC(c3ccccc3)CC1)C2 | . | . | . | . | -2% | .
O=C(CCc1ccccc1)NNC(=S)NC(=O)c1ccccc1 | . | -14% | 4% | -5 | 27µM* | -6%
Cc1cccc(C)c1Cn1c(C)c(C(=O)NCc2ccccc2C(F)(F)F)sc1=O | . | . | . | . | -1% | .
O=C(COc1ccc(Cl)cc1Cl)OCC(=O)N1CCCc2ccccc21 | 0% | 13% | 0% | -2 | 0% | -22%
CCNC(=O)C(=O)NCC(c1cccs1)S(=O)(=O)c1ccc(C)cc1 (stereo unspecified) | 7% | -7% | 0% | 0 | -15% | -8%
CC(=O)N1CCc2cc(S(=O)(=O)CCC(=O)Nc3ccccc3F)ccc21 | 4% | -7% | 1% | 2 | 24µM* | 0%
CCNC(=S)Nc1ccc2c(c1)c(=O)n(C)n2Cc1cccc(C(F)(F)F)c1 | . | . | . | . | 27µM* | .
CCc1nc2sc3c(=O)[nH]cnc3c2c2c1CSC(C)(C)C2 | 1% | -24% | 1% | 4 | 27µM* | 3%
Cc1ccc(S(=O)(=O)c2c(N)n(CCCN(C)C)c3nc4ccccc4nc23)cc1 | -1% | -8% | 4% | 3 | 2% | -15%
CCC1CCCCN1C(=O)c1ccccc1OC1CCN(S(C)(=O)=O)CC1 (stereo unspecified) | 1% | -2% | 3% | -1 | -3% | -29%
Cc1cc(NC(=S)N(Cc2ccc(Cl)cc2)Cc2ccc(C(=O)O)cc2)ccc1Cl | 0% | -13% | 0% | 2 | 30µM* | -10%
Clc1ccc(-c2nnc(C34CC5CC(CC(C5)C3)C4)o2)cn1 | 0% | -9% | 2% | 3 | 19µM* | -16%
N#C/C(=C/c1ccc(F)cc1)C(N)=S | 4% | 89µM* | -1% | 1 | 30µM* | -6%
CN(Cc1ccccc1)C(=C(Cl)Cl)C(=C1NCCN1)[N+](=O)[O-] | 1% | -5% | 4% | 0 | ? | -15%

Screening results deposited in PubChem by National Center for Advancing Translational Sciences (NCATS).
